Measured values taken from publication PMC12431657, “Discovery and mechanistic insights of dibenzoylmethane as a broad spectrum inhibitor of coronavirus” (PLOS Pathogens, 2025).
Structures can show the parent of a compound that is named as a salt. Where two headings read alike, the source gives them in different places. Out of some 3,300 compounds screened, about 60 (2%) showed an effect of 50% or more. What follows is part of a selection rich in strong results, with near analogues and random picks from the rest. Bridge positions count the residues as written; N and C are the ends. Square brackets hold non-standard residues; d marks the D form. Peptide text beside a SMILES is read from it. * marks the point of attachment. Ileψ(thiazoline)Cys = CC[C@H](C)[C@H](N)C1=N[C@H](C(=O)*)CS1; NMePhe(4-NMe2) = CN[C@@H](Cc1ccc(N(C)C)cc1)C(=O)O; Pip(4-oxo) = O=C1CCN[C@H](C(=O)O)C1; Picolinoyl(3-OH) = O=C(c1ncccc1O)*; Phg = N[C@H](C(=O)O)c1ccccc1; dOrn = NCCC[C@@H](N)C(=O)O; dAbu = CC[C@@H](N)C(=O)O

Tested on: HCoV-OC43
Design: species or system RD; HTS, protection from HCoV-OC43 induced cell death, luminescent cell viability (CellCounting-Lite 2.0), inhibition rate
Settings: 24 h post infection, 1 h compound pre-incubation, 10 µM, inhibitor

SMILES	OC43 Inhibition rate	OC43 Inhibition rate (OC43 Inhibition rate, 24 h)
NCCCCNCCCN [Spermidine]		-0.8%
O=c1c(-c2ccc(O)cc2)coc2cc(O)cc(O)c12 [Genistein]	6.8%	
CC(=O)O[C@@H]1CC[C@@]2(C)[C@@H](CC[C@]3(C)[C@@H]2[C@H](O)C=C2[C@@H]4[C@@H](C)[C@H](C)CC[C@]4(C)CC[C@]23C)[C@@]1(C)C(=O)O [3-O-Acetyl-11-hydroxy-beta-boswellic acid]	15.2%	
CC[C@H](C)[C@H](N)C1=N[C@H](C(=O)N[C@@H](CC(C)C)C(=O)N[C@H](CCC(=O)O)C(=O)N[C@H](C(=O)N[C@H]2CCCCNC(=O)[C@H](CC(N)=O)NC(=O)[C@@H](CC(=O)O)NC(=O)[C@H](Cc3cnc[nH]3)NC(=O)[C@@H](Cc3ccccc3)NC(=O)[C@H]([C@@H](C)CC)NC(=O)[C@@H](CCCN)NC2=O)[C@@H](C)CC)CS1 [Bacitracin] ({Ileψ(thiazoline)Cys}-L[dE]IK[dOrn]I[dF]H[dD]N; lactam 4-C)	-0.3%	
O=c1cc(-c2ccccc2)oc2c(O)c(O)ccc12 [7,8-Dihydroxyflavone]	0.2%	
CC(C)=CCc1cc(-c2coc3cc(O)cc(O)c3c2=O)cc(O)c1O [Glycyrrhisoflavone]	2.1%	
Nc1ncnc2c1ncn2[C@@H]1C[C@H](CO)[C@@H](O)[C@H]1O [Aristeromycin]	53.9%	
NCC(O)c1ccccc1 (centres unmarked) [2-Amino-1-phenylethanol]	0%	
CC1=CC(=O)[C@@H]2C[C@H]1C2(C)C [Verbenone]	-0.2%	
Cn1cc(C(=O)O)ccc1=O [1-Methyl-6-oxo-1,6-dihydropyridine-3-carboxylic acid]	0.2%	
C=C1CCOC1=O [Tulipalin A]	28.2%	
CC1(C)CCC[C@]2(C)[C@H]3CCO[C@]3(C)CC[C@@H]12 [Ambroxide]	-0.5%	
O=C(CCc1ccc(O)c(O)c1)NCCCNCCCCNCCCNC(=O)CCc1ccc(O)c(O)c1 [Kukoamine A]	2.2%	
CC(C)=CCc1cc(-c2coc3cc(O)ccc3c2=O)ccc1O [Neobavaisoflavone]	18.1%	
CC1=CC(=O)C(C(C)C)CC1 (centres unmarked) [Piperitone]	-0.8%	
OC[C@H]1O[C@@H](Oc2cc(/C=C/c3cc(O)cc(O)c3)ccc2O)[C@H](O)[C@@H](O)[C@@H]1O [Piceatannol 3'-O-glucoside]	2%	
CC(C)=CCc1c(O)ccc(-c2coc3cc(O)cc(O)c3c2=O)c1O [Licoisoflavone A]	59.7%	
O=S(=O)(O)CCO [Isethionic acid sodium salt]	-0.5%	
C[C@H]1[C@H](C)CC[C@]2(C)CC[C@]3(C)C(=CC[C@@H]4[C@@]5(C)CC[C@@H](O)[C@](C)(C(=O)O)[C@@H]5CC[C@]43C)[C@H]12 [β-Boswellic acid]	-0.2%	
N[C@@H](Cc1c[nH]cn1)C(=O)O [L-Histidine (hydrochloride hydrate)]		2.4%
CC(=O)N[C@H](C(=O)O)C(C)C [Acetylvaline]	-0.2%	
C[C@H](CCC(=O)NCC(=O)O)[C@H]1CC[C@H]2[C@@H]3CC[C@@H]4C[C@H](O)CC[C@]4(C)[C@H]3C[C@H](O)[C@]12C [Glycodeoxycholic acid (monohydrate)]		-0.8%
O=C(O)c1ccc(O)cc1 [4-Hydroxybenzoic acid]	0.1%	
O=C(O)[C@H](O)[C@H](O)[C@@H](O)[C@H](O)[C@H](O)CO [NSC 42196]	3.4%	
CCC(C)(C)C(=O)O[C@H]1C[C@@H](C)C=C2C=C[C@H](C)[C@H](CC[C@@H](O)C[C@@H](O)CC(=O)O)[C@H]21 [Simvastatin acid (ammonium)]	5%	
CC(=O)O[C@@]12CO[C@@H]1C[C@H](O)[C@@]1(C)C(=O)[C@H](O)C3=C(C)[C@@H](OC(=O)[C@H](O)[C@@H](NC(=O)c4ccccc4)c4ccccc4)C[C@@](O)([C@@H](OC(=O)c4ccccc4)[C@H]21)C3(C)C [10-Deacetyltaxol]	0.2%	
CC(=O)O[C@@H]1CC[C@@]2(C)[C@@H](CC[C@]3(C)[C@@H]2CC=C2[C@@H]4[C@@H](C)[C@H](C)CC[C@]4(C)CC[C@]23C)[C@@]1(C)C(=O)O [3-Acetyl-beta-boswellic acid]	66.7%	

SMILES	OC43 Inhibition rate	OC43 Inhibition rate (OC43 Inhibition rate, 24 h)
CC[C@H]1NC(=O)[C@@H](NC(=O)c2ncccc2O)[C@@H](C)OC(=O)[C@H](c2ccccc2)NC(=O)[C@@H]2CC(=O)CCN2C(=O)[C@H](Cc2ccc(N(C)C)cc2)N(C)C(=O)[C@@H]2CCCN2C1=O [Pristinamycin IA] ({Picolinoyl(3-OH)}-T[dAbu]P[NMePhe(4-NMe2)][Pip(4-oxo)][Phg]; ester 1-C)	1.7%	
C[C@@H]1[C@H](O)[C@@H](C)/C=C/C=C/C=C/C=C/C=C/C=C/C=C/[C@H](O[C@@H]2O[C@H](C)[C@@H](O)[C@H](N)[C@@H]2O)C[C@@H]2O[C@](O)(C[C@@H](O)C[C@@H](O)[C@H](O)CC[C@@H](O)C[C@@H](O)CC(=O)O[C@H]1C)C[C@H](O)[C@H]2C(=O)O [amphotericin B]	103.7%	
CC(C)=CCC12Oc3cc(O)ccc3C1(O)Oc1cc(O)c([C@H]3C=C(C)C[C@@H](c4ccc(O)cc4O)[C@@H]3C(=O)c3ccc(O)cc3O)c(O)c1C2=O (some centres unmarked) [Sanggenon D]	42.1%	
CN[C@@H](C)[C@H]1[C@H](O)C[C@@]2(C)[C@@H]3CC[C@H]4C(C)(C)[C@@H](NC)CC[C@@]45C[C@@]35CC[C@]12C [Cyclovirobuxine D]	109.3%	
COc1cc(O)cc2oc(-c3ccc(O)c(O)c3)c(O)c(=O)c12 [Azaleatin]	7.4%	
CCCCCCCC/C=C\CCCCCCCCCCCCCC(=O)O [Nervonic acid]	-2.1%	
C[C@]12CC[C@@H](O)C[C@H]1CC[C@@H]1[C@@H]2[C@@H](O)C[C@@]2(C)[C@H]1CC[C@]2(O)C(=O)CO [Tetrahydrocortisol]	-0.2%	
COc1cc(CNC(=O)CCCC/C=C/C(C)C)ccc1O[C@@H]1O[C@H](CO)[C@@H](O)[C@H](O)[C@H]1O [Capsaicin β-D-glucopyranoside]	0.3%	
Nc1ncnc2c1ncn2[C@H]1C[C@H](O)[C@@H](CO)O1 [2'-Deoxyadenosine monohydrate]		-2.3%
C=C1[C@@H](O)[C@]2(O)OC[C@]34[C@H]2[C@@]2(C)[C@H](O)C(=O)C=C(C)[C@@H]2C[C@H]3OC(=O)[C@H](O)[C@@]14O [Eurycomanone]	54.5%	
CC(C)=CCc1c(O)cc(O)c2c(=O)c(O[C@@H]3O[C@@H](C)[C@H](O)[C@@H](O)[C@H]3O)c(-c3ccc(O)cc3)oc12 [IKarisoside A]	14.9%	
O=C(c1ccccc1)c1ccccc1 [Benzophenone]	-0.1%	
CC(C)[C@@H]1NC(=O)CNC(=O)[C@H](C)NC(=O)[C@H](Cc2c[nH]c3ccccc23)NC(=O)[C@H](C)NC1=O [Segetalin B] (cyclo(AGVAW))	-0.5%	
CC(C)=CCc1c(O)cc(O)c2c(=O)c(-c3ccc(O)cc3)coc12 [Lupiwighteone]	63.3%	
C[C@@H]1C/C=C/C=C/C=C/C=C/[C@H](O[C@@H]2O[C@H](C)[C@@H](O)[C@H](N)[C@@H]2O)C[C@@H]2O[C@](O)(C[C@@H](O)C[C@H]3O[C@@H]3/C=C/C(=O)O1)C[C@H](O)[C@H]2C(=O)O [Natamycin]	-0.1%	
CC(C)(O)[C@H]1CC[C@@](C)([C@H]2[C@@H](O)C[C@@]3(C)[C@@H]4C[C@H](O)[C@H]5C(C)(C)[C@@H](O)CC[C@@]56C[C@@]46CC[C@]23C)O1 [Cyclogalegenin]	8.4%	
COC(=O)C1=CO[C@@H](O[C@@H]2O[C@H](CO)[C@@H](O)[C@H](O)[C@H]2O)[C@@H]2[C@@]3(C)O[C@H]3[C@@H](O)[C@]12O [Sesamoside]	-1.2%	
COc1ccc2c(c1OC)CN(C)c1c-2ccc2cc3c(cc12)OCO3 [Dihydrochelerythrine]	1.4%	
O=c1cc(-c2ccccc2)oc2ccccc12 [Flavone]	0.3%	
O=C(O)C(CO)c1ccccc1 (centres unmarked) [Tropic acid]	0.5%	
COc1ccc(-c2oc3c(CC=C(C)C)c(O)cc(O)c3c(=O)c2O)cc1 [Icaritin]	0.1%	
CCC/C=C1\OC(=O)C2=C1CC[C@H]1[C@H]3C=C4C(=O)O/C(=C\CCC)[C@@]4(CC3)[C@@H]21 [Levistolide A]	77.4%	
N[C@H](C(=O)O)[C@@H]1CC(Cl)=NO1 [Acivicin (hydrochloride)]	61.6%	
CC(C)(O)[C@@H]1CC[C@](C)([C@H]2[C@@H](O)C[C@@]3(C)[C@@H]4C[C@H](O)[C@H]5C(C)(C)[C@@H](O)CC[C@@]56C[C@@]46CC[C@]23C)O1 [Cycloastragenol]	0.7%	
C=C[C@H]1CN2CC[C@@]3(C(=O)Nc4ccccc43)[C@@H]2C[C@@H]1/C(=C\OC)C(=O)OC [Isocorynoxeine]	-0.3%	
CCCCCCCCCC(O)CC(=O)O (centres unmarked) [3-Hydroxydodecanoic acid]	-3.9%	
